{"source": "PubChem BioAssay AID488930", "about": "(Broad Institute, 2010)", "note": "Entries with a potency or affinity are not part of this list. Inconclusive results are not listed. The source made the active and inactive calls.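 Rule for the calls: active = compounds whose fitted half-maximal concentration is at most ten times their top tested dose; inconclusive = flat curve with 30 to 70% inhibition, or poor fit; inactive = the rest.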", "data": [{"assay": "Candida growth reduction in fluconazole presence – CaCi-2 strain, Alamar Blue, dry powder, set 2, antifungal resistance reversal project, dose response (AID 488930)", "conditions": "C. albicans CaCi-2 (fluconazole-resistant clinical isolate) + fluconazole, 48 h; series mostly up to 6 µM; activity change, negative = inhibition: at the top concentration", "values": [{"smiles": "COc1cccc2c(N3CCN(C(=O)c4ccc(Cl)cc4)CC3)cc(C)nc12", "activity change, negative = inhibition": "164% (inactive)"}, {"smiles": "COCCC(=O)N1CCN(c2ccnc3cc(Cl)ccc23)CC1", "activity change, negative = inhibition": "-13.6% (inactive)"}, {"smiles": "O=C(c1ccc(Cl)cc1)N1CCN(c2ncnc3ccccc23)CC1", "activity change, negative = inhibition": "88.1% (inactive)"}, {"smiles": "O=C(c1ccccc1Cl)N1CCN(c2ccnc3cc(Cl)ccc23)CC1", "activity change, negative = inhibition": "-43% (inactive)"}, {"smiles": "O=C(c1ccc(Cl)cc1)N1CCN(c2ncnc3nc[nH]c23)CC1", "activity change, negative = inhibition": "16.3% (inactive)"}, {"smiles": "CCCC(=O)N1CCN(c2ccnc3cc(Cl)ccc23)CC1", "activity change, negative = inhibition": "-2.55% (inactive)"}, {"smiles": "COc1ccnc(N2CCN(C(=O)c3ccc(Cl)cc3)CC2)c1", "activity change, negative = inhibition": "5.73% (inactive)"}, {"smiles": "Cc1cc(N2CCN(C(=O)c3ccc(Cl)cc3)CC2)c2ccccc2n1", "activity change, negative = inhibition": "94.9% (inactive)"}, {"smiles": "N#Cc1ccc(N2CCN(C(=O)c3ccc(Cl)cc3)CC2)nc1", "activity change, negative = inhibition": "12.6% (inactive)"}, {"smiles": "COc1ccc2c(N3CCN(C(=O)c4ccc(Cl)cc4)CC3)ccnc2c1", "activity change, negative = inhibition": "156% (inactive)"}, {"smiles": "Clc1ccc2c(N3CCNCC3)ccnc2c1", "activity change, negative = inhibition": "10.2% (inactive)"}, {"smiles": "O=C(Nc1ccc(Cl)cc1)N1CCN(c2ccnc3cc(Cl)ccc23)CC1", "activity change, negative = inhibition": "-63.8% (inactive)"}, {"smiles": "O=C(c1ccc(Cl)cc1)N1CCCN(c2ccnc3cc(Cl)ccc23)CC1", "activity change, negative = inhibition": "168% (inactive)"}, {"smiles": "O=C(c1ccc(Cl)cc1)N1CCN(c2ccncc2)CC1", "activity change, negative = inhibition": "53.9% (inactive)"}, {"smiles": "Cc1cc(N2CCN(C(=O)c3ccc(Cl)cc3)CC2)c2ccc(F)cc2n1", "activity change, negative = inhibition": "193% (inactive)"}, {"smiles": "O=C(O)Cn1nc(-c2ccccc2)c2ccccc21", "activity change, negative = inhibition": "2.53% (inactive)"}, {"smiles": "O=C(c1ccc(Cl)cc1)N1CCNCC1", "activity change, negative = inhibition": "-31.8% (inactive)"}, {"smiles": "O=C(c1ccc(Cl)cc1)N1CCN(c2ccnc3ccccc23)CC1", "activity change, negative = inhibition": "192% (inactive)"}, {"smiles": "O=C(c1ccc(Cl)cc1)N1CCN(c2cccnc2)CC1", "activity change, negative = inhibition": "-10.4% (inactive)"}]}]}
